This passage reports z-score and composite z-score results from PubChem BioAssay.

The source made the active and inactive calls.

Test [1] can be described thus: optical density shifts of acrAB sulA E. coli – strain DRC41, OD650, 48 h, E. coli filamentation inducer project, primary screen (AID 1152).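 Further: E. coli MC1000 strain DRC41 lacking acrAB efflux pump and sulA.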 To be noted: higher = more signal, called active from +8 up or from −8 down.
Test [2] can be described thus: probe aLefty1 binding on compound microarray – biochemical, small-molecule microarray, 635/667 nm fluorescence, primary screen (AID 1153).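 Further: score merges spot fluorescence with signal-to-noise ratio from the scanned slide images.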 To be noted: higher = more signal.
Test [3] in a line: plasmodial surface anion channel blockers, osmotic lysis – cell-based, P. falciparum Indochina, OD700, 1 h, primary screen (AID 1154). To be noted: P. falciparum Indochina infected RBC osmotic lysis, higher = more signal, called active from +8 up or from −8 down.
The nature of test [4]: plasmodial surface anion channel blockers, osmotic lysis – cell-based, P. falciparum Indochina, OD700, 2 h, primary screen (AID 1155).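 Further: lysis reports solute entry through the parasite surface anion channel PSAC.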 To be noted: P. falciparum Indochina infected erythrocytes, higher = more signal, called active from +8 up or from −8 down.
Test [5] in a line: changes in parasitized red cell lysis, either direction – P. falciparum Indochina, OD700, 3 h, PSAC antagonist project, primary screen (AID 1156). To be noted: P. falciparum-infected erythrocytes, osmotic lysis, higher = more signal, called active from +8 up or from −8 down.
A short description of test [6]: plasmodial surface anion channel blockers, osmotic lysis – cell-based, P. falciparum Indochina, OD700, 18 h, primary screen (AID 1157). To be noted: P. falciparum Indochina infected erythrocytes, osmotic lysis OD700, 18 h; higher = more signal, called active from +8 up or from −8 down.
The nature of test [7]: S6 kinase pathway phospho-S6 level changes – cell-based, A549, cytoblot, luminescence, serum-stimulated, primary screen (AID 1158).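 Further: serum-stimulated A549 lung adenocarcinoma cells; signal is phosphorylated S6 detected by cytoblot immunostaining with HRP secondary.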 To be noted: 5 h, higher = more signal.
The target of test [8] is NADPH oxidase 2 (Homo sapiens) (UniProt P04839). Briefly: compounds shifting NOX2 Amplex Red fluorescence – cell-based, HEK293-NOX2, PMA-stimulated, NOX inhibitor project, primary screen (AID 1159). Further: test concentration not given here. To be noted: 45 min, higher = more signal, called active from +8 up or from −8 down.
Chain of NADPH oxidase 2 (Homo sapiens) (P04839 whole entry, looked up): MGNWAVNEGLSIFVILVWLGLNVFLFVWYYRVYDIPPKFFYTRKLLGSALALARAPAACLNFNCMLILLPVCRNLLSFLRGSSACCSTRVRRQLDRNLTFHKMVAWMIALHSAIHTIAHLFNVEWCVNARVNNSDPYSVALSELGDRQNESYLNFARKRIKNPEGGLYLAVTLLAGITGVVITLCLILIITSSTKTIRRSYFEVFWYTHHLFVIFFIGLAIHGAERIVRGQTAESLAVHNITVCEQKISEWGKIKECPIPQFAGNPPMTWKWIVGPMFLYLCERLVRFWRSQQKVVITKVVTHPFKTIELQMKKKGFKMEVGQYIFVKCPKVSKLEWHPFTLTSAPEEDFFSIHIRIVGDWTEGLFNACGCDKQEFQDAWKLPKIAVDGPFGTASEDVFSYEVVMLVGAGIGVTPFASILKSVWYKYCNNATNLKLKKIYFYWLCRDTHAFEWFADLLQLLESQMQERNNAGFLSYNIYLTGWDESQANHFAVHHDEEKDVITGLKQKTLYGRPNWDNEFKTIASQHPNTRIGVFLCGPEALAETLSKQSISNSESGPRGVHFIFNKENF
In test [9] the target is NADPH oxidase 4 (Homo sapiens) (UniProt Q9NPH5). Briefly: compounds shifting NOX4 Amplex Red fluorescence – cell-based, HEK293-NOX4, tetracycline-induced, NOX inhibitor project, primary screen (AID 1160). To be noted: HEK293-NOX4, Amplex Red H2O2 fluorescence, 45 min; higher = more signal, called active from +8 up or from −8 down.
Chain of NADPH oxidase 4 (Homo sapiens) (Q9NPH5 whole entry, looked up): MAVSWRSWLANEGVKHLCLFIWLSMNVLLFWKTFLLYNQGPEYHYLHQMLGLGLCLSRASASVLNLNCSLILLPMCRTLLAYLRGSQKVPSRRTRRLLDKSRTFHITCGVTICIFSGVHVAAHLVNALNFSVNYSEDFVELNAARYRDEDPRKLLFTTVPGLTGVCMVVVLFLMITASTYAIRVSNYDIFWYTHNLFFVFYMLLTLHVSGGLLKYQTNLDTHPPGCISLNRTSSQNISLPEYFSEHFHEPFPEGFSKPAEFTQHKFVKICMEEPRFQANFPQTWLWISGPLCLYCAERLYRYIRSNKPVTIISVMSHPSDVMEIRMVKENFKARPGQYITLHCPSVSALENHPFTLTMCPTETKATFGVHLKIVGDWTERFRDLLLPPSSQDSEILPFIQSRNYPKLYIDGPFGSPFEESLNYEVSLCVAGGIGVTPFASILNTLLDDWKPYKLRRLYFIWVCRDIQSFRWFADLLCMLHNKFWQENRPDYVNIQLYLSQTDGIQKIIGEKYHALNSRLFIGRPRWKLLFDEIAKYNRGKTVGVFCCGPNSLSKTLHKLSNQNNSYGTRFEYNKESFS
For test [10], the target named is NADPH oxidase 5 (Homo sapiens) (UniProt Q96PH1). Briefly: compounds shifting NOX5 Amplex Red fluorescence – cell-based, HEK293-NOX5, NOX inhibitor project, primary screen (AID 1161). To be noted: HEK293-NOX5, ionomycin, 45 min, higher = more signal.
Chain of NADPH oxidase 5 (Homo sapiens) (Q96PH1 whole entry, looked up): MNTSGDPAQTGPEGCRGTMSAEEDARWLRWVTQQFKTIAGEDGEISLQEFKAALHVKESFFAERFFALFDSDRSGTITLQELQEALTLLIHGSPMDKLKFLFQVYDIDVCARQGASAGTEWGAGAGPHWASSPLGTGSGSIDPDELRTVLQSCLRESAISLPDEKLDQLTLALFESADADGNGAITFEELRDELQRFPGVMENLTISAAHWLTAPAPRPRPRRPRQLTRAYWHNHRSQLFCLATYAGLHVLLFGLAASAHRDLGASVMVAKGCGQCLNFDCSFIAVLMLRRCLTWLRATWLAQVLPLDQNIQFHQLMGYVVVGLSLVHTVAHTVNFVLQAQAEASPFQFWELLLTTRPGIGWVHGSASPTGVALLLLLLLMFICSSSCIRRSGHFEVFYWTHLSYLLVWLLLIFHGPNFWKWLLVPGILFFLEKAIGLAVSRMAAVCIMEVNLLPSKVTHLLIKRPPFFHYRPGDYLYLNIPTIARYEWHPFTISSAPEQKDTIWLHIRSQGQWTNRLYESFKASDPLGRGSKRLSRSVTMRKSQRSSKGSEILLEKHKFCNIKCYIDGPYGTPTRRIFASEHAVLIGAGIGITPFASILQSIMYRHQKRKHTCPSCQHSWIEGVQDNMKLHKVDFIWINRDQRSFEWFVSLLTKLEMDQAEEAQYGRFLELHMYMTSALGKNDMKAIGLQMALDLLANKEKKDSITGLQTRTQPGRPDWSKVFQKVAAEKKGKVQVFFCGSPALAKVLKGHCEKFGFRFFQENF
Test [11] is described as follows: compound effects on lung adenocarcinoma cell viability – A549, calcein-AM fluorescence, 48 h, basal, profiling panel (AID 1162). Further: test concentration not given here. To be noted: higher = more signal.
The nature of test [12]: compound effects on differentiated 3T3-L1 adipocyte viability – cell-based, 3T3-L1 adipocytes, calcein-AM fluorescence, 48 h, basal, profiling panel (AID 1163). Further: test concentration not given here. To be noted: 3T3-L1 adipocytes viability, higher = more signal.
Test [13] in a line: compound effects on hepatocellular carcinoma cell viability – HepG2, calcein-AM fluorescence, 48 h, basal, profiling panel (AID 1164). Further: test concentration not given here. To be noted: higher = more signal.
Test [14] in a line: compound effects on multiple myeloma cell viability – MM1S, calcein-AM fluorescence, 48 h, basal, profiling panel (AID 1165).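 Further: viability of MM1S multiple myeloma cells under basal unstimulated conditions; test concentration not given here.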 To be noted: higher = more signal.
Test [15] is described as follows: calcein-AM signal in unstimulated myeloma cells – cell-based, calcein-AM fluorescence, 48 h, PK04 Diversity Set, profiling panel (AID 1166).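 Further: cells grown under basal conditions without added stimulus; test concentration not given here.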 To be noted: RPMI8226 myeloma viability, higher = more signal.
Test [16] can be described thus: JC-1 mitochondrial signal, unstimulated HepG2 cells – cell-based, JC-1 fluorescence, 24 h, 100 nL compound, profiling panel (AID 1167). Further: test concentration not given here. To be noted: HepG2 mitochondrial potential, higher = more signal.
A short description of test [17]: JC-1 mitochondrial signal, unstimulated adipocytes – cell-based, JC-1 fluorescence, 3T3-L1 adipocytes, 24 h, 100 nL compound, profiling panel (AID 1168). Further: test concentration not given here. To be noted: JC-1 mitochondrial fluorescence, higher = more signal, called active from +8 up or from −8 down.
Test [18] in a line: JC-1 mitochondrial signal, unstimulated myeloma cells – cell-based, JC-1 fluorescence, RPMI8226, 24 h, 100 nL compound, profiling panel (AID 1169). Further: test concentration not given here. To be noted: JC-1 mitochondrial potential fluorescence, higher = more signal.
The nature of test [19]: JC-1 mitochondrial signal, unstimulated MM1S myeloma – cell-based, JC-1 fluorescence, 24 h, 100 nL compound, profiling panel (AID 1170). Further: test concentration not given here. To be noted: MM1S mitochondrial potential, higher = more signal.
Test [20] can be described thus: resazurin metabolic signal in A549 cells – cell-based, resazurin fluorescence, 24 h, PK04 Diversity Set, profiling panel (AID 1171). Further: test concentration not given here. To be noted: A549 viability, higher = more signal, called active from +8 up or from −8 down. On the technique in general: Resazurin is reduced to fluorescent resorufin, in cell work by metabolically active cells.

As to `C=CC1=C[C@H](O)[C@@H]2O[C@@H]2C12OCCCO2`, the z-score in test [1] was 0.104 (inactive); in [3], -0.179 (inactive); in [4], 0.191 (inactive); in [5], -0.264 (inactive); in [6], -0.121 (inactive); in test [7], -0.495. Also, the z-score in [8] is -1.11 (inactive); in test [9], 0.617 (inactive); in [10], 0.629; in [11], -0.375; in test [12], -0.564; in test [13], -0.0684. The z-score in test [14] is -0.705; in [15] it was 0.265; in test [16], -0.977; in test [17], -0.729 (inactive); in [18], -0.371; in test [19], -0.361. Besides, the z-score in test [20] was 0.0527 (inactive). The composite z-score in test [2] was -0.275.
Turning to `COC(=O)[C@@H]1CC[C@H](C)[C@@H](c2ccc(C)cc2)N1C(=O)c1ccc(C=NO[C@@H]2O[C@H](COC(C)=O)[C@@H](OC(C)=O)[C@H](OC(C)=O)[C@H]2OC(C)=O)cc1`, the z-score in test [1] is -0.492 (inactive); in test [3], -0.013 (inactive); in test [4], -0.647 (inactive); in [5], 0.819 (inactive); in test [6], -1.79 (inactive); in test [7] it was 1.02. In addition, the z-score is -0.454 (inactive) in [8]; -0.674 (inactive) in test [9]; -2.1 in [10]; -1.3 in [11]; 0.216 in test [12]; -0.373 in [13]. Also, the z-score is -0.82 in test [14]; -1.17 in test [15]; 2.74 in test [16]; 0.28 (inactive) in test [17]; -0.139 in test [18]; 0.155 in [19]. Further, the z-score in test [20] was 0.855 (inactive). The composite z-score in test [2] is 0.0391.
Take `CCCNC(=O)OC[C@H]1O[C@H](CCON=C(C)C)C=C[C@@H]1Oc1ccc(OC)cc1`: the z-score in test [1] was -1.21 (inactive); in [3], 0.683 (inactive); in [4], 0.411 (inactive); in [5], -0.551 (inactive); in test [6], 0.367 (inactive); in test [7] it was -0.131. Further, the z-score was -0.278 (inactive) in test [8]; 0.389 (inactive) in [9]; -0.533 in test [10]; 0.171 in test [11]; 0.008 in [12]; -0.0737 in test [13]. The z-score in test [14] is -0.39; in [15], 0.0566; in test [16] it was -1.57; in test [17], -1.43 (inactive); in test [18], 0.255; in test [19], 0.276. Also, in test [20], the z-score is 0.095 (inactive). In addition, the composite z-score in test [2] worked out at 0.209.
As to `CC(C)=NOC[C@@H](C)[C@H](OCc1ccccc1)C(C)C`, the z-score in test [1] was 0.287 (inactive); in [3] it was 0.641 (inactive); in test [4] it was 0.503 (inactive); in [5] it was 0.795 (inactive); in [6], 0.39 (inactive); in [7], 0.453. The z-score in [8] was 0.409 (inactive); in [9], -1.72 (inactive); in test [10], -1; in test [11] it was 0.108; in [12] it was 0.311; in test [13], -0.0481. Also, the z-score was -0.313 in test [14]; -0.556 in [15]; -0.0858 in test [16]; 0.0392 (inactive) in [17]; -0.279 in test [18]; 0.503 in test [19]. Also, in test [20], the z-score is -0.557 (inactive). The compound further registered a composite z-score in test [2] of 0.103.
Consider `CCc1cc2c(nc1CC)CCN(CCC(C)=NOC[C@H]1O[C@H](c3ccccc3)C=C[C@@H]1Oc1ccc(OC)cc1)C2`, for which the z-score in test [1] was -0.563 (inactive); in [3], 6.37 (inactive); in [4], -0.735 (inactive); in test [5], 2.37 (inactive); in [6] it was -1.62 (inactive); in [7], 1.18. In addition, the z-score in test [8] was -1.83 (inactive); in [9] it was -0.845 (inactive); in test [10] it was -2.68; in test [11], -0.67; in test [12], 0.765; in test [13] it was -0.106. The z-score is -2.03 in test [14]; -2.35 in test [15]; 5.61 in test [16]; -1.1 (inactive) in test [17]; -0.0846 in test [18]; 0.0581 in test [19]. Moreover, the z-score in test [20] was 0.364 (inactive). For the same compound, the composite z-score in [2] was -0.0003.
